# Several values for one entry are separate records, joined by “and”; a condition that tells them apart may be missing. Equal values may be shown once. More than one record can exist for a structure, and the calls need not agree. Activity calls are given as the source filed them. How the source made its calls: active means hit-call score of the fitted dose curve at least 0.9, where 1 is the maximum; inactive means score below 0.9.
# Read-out: Vascular cell adhesion molecule 1 (VCAM1), VCAM1 (gene 7412)
# Assay: BSK_LPS_VCAM1: BioMAP Diversity Plus: LPS Assay for Vascular cell adhesion molecule 1 (VCAM1) Biomarker Activity (AID 2283086)
# Details: primary human HUVEC with PBMC; actives raise or lower the signal
# In short: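 Primary human vascular co-culture (umbilical vein endothelium plus PBMC) stimulated with LPS received chemical; 24 h later VCAM-1 was read by ELISA. Overt cytotoxicity was assessed by sulforhodamine B staining of parallel cultures at the same time point.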
SMILES,outcome,AC50
CCOC(=O)C(C)Oc1ccc(Oc2cnc3cc(Cl)ccc3n2)cc1 (stereo not drawn),inactive,
C#C[C@]1(O)CC[C@H]2[C@@H]3CCC4=CC(=O)CC[C@@H]4[C@H]3CC[C@@]21CC,inactive,
CC(C)(c1ccc(O)cc1)c1ccc(O)cc1,inactive,25.5 µM (active) and 27 µM (active) and 20 µM (active)
COC(=O)c1ccccc1S(=O)(=O)NC(=O)Nc1nc(OC(F)F)cc(OC(F)F)n1,inactive,
S=C(S)NCCNC(=S)S.[Mn+2].[S-]C([S-])=NCCN=C([S-])[S-].[Zn+2],inactive,8.85 µM (active)
CCC(O)=C1C(=O)CC(C(=O)O)CC1=O (stereo not drawn),inactive,
CCCCCOC(=O)COc1cc(N2C(=O)C3=C(CCCC3)C2=O)c(F)cc1Cl,,15 µM (active)
CCOC(=O)c1ccc(O)cc1,inactive,
CCCCC(CC)COC(=O)c1ccccc1C(=O)O (stereo not drawn),,22.9 µM (active)
CCOC(=O)NCCOc1ccc(Oc2ccccc2)cc1,inactive,
CCC(C)OC(=O)N1CCCCC1CCO (stereo not drawn),inactive,
CCNc1nc(N)nc(Cl)n1,inactive,
COC(=O)c1ccccc1C(=O)O,inactive,
COC(=O)c1cccc(C)c1S(=O)(=O)NC(=O)Nc1nc(OCC(F)(F)F)nc(N(C)C)n1,inactive,
O=C(O)C1(C(=O)Nc2ccc(Cl)cc2Cl)CC1,inactive,
Oc1ccc(C(c2ccc(O)cc2)C(Cl)(Cl)Cl)cc1,,17.9 µM (active)
N[C@@H](Cc1cc(I)c(Oc2ccc(O)c(I)c2)c(I)c1)C(=O)O,inactive,
COc1c(Cl)ccc(Cl)c1C(=O)O,inactive,
CC(C)CCCCCCc1ccc(O)cc1,,10 µM (active)
N#CSCSc1nc2ccccc2s1,,4.53 µM (active) and 9.69 µM (active)
CCN(Cc1c(F)cccc1Cl)c1c([N+](=O)[O-])cc(C(F)(F)F)cc1[N+](=O)[O-],inactive,
O=C(O)c1ccccc1,inactive,
Cc1nn(C)c(Oc2ccccc2)c1C=NOCc1ccc(C(=O)OC(C)(C)C)cc1,,9.84 µM (active)
C[C@]12C[C@H](O)[C@H]3[C@@H](CCC4=CC(=O)CC[C@@]43C)[C@@H]1CC[C@@H]2C(=O)CO,inactive,
CC(=O)[C@H]1CC[C@H]2[C@@H]3CCC4=CC(=O)CC[C@]4(C)[C@H]3CC[C@]12C,inactive,
CCCCC(CC)CN1C(=O)C2C3C=CC(C3)C2C1=O (stereo not drawn),,20 µM (active)
O=C(c1ccccc1)C1CCCCC1,inactive,
CCCN(CCC)C(=O)SCC,inactive,
CCCOC(=O)c1ccc(C(=O)OCCC)nc1,inactive,
CCCOC(=O)NCCCN(C)C,inactive,

# Read-out: CD38, CD38 (gene 952)
# Assay: BSK_SAg_CD38: BioMAP Diversity Plus: SAg Assay for CD38 Biomarker Activity (AID 2283087)
# Details: primary human HUVEC with PBMC; actives raise or lower the signal
# In short: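 Fluorescence ELISA of cell-surface CD38 served as the read-out, with either increase or decrease fitted against DMSO controls. Cells were a human umbilical vein endothelium plus PBMC co-culture under SEB/TSST-1 stimulation, measured 24 h after dosing.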
SMILES,outcome,AC50
CCOC(=O)C(C)Oc1ccc(Oc2cnc3cc(Cl)ccc3n2)cc1 (stereo not drawn),inactive,
C#C[C@]1(O)CC[C@H]2[C@@H]3CCC4=CC(=O)CC[C@@H]4[C@H]3CC[C@@]21CC,inactive,
CC(C)(c1ccc(O)cc1)c1ccc(O)cc1,inactive,13.8 µM (active)
COC(=O)c1ccccc1S(=O)(=O)NC(=O)Nc1nc(OC(F)F)cc(OC(F)F)n1,inactive,
S=C(S)NCCNC(=S)S.[Mn+2].[S-]C([S-])=NCCN=C([S-])[S-].[Zn+2],inactive,
CCC(O)=C1C(=O)CC(C(=O)O)CC1=O (stereo not drawn),inactive,
CCCCCOC(=O)COc1cc(N2C(=O)C3=C(CCCC3)C2=O)c(F)cc1Cl,inactive,
CCOC(=O)c1ccc(O)cc1,inactive,
CCCCC(CC)COC(=O)c1ccccc1C(=O)O (stereo not drawn),inactive,
CCOC(=O)NCCOc1ccc(Oc2ccccc2)cc1,,29.1 µM (active)
CCC(C)OC(=O)N1CCCCC1CCO (stereo not drawn),inactive,
CCNc1nc(N)nc(Cl)n1,inactive,
COC(=O)c1ccccc1C(=O)O,inactive,
COC(=O)c1cccc(C)c1S(=O)(=O)NC(=O)Nc1nc(OCC(F)(F)F)nc(N(C)C)n1,inactive,
O=C(O)C1(C(=O)Nc2ccc(Cl)cc2Cl)CC1,,5.3 µM (active)
Oc1ccc(C(c2ccc(O)cc2)C(Cl)(Cl)Cl)cc1,,27.4 µM (active)
N[C@@H](Cc1cc(I)c(Oc2ccc(O)c(I)c2)c(I)c1)C(=O)O,inactive,
COc1c(Cl)ccc(Cl)c1C(=O)O,inactive,
CC(C)CCCCCCc1ccc(O)cc1,,8.61 µM (active)
N#CSCSc1nc2ccccc2s1,,5.37 µM (active) and 5.56 µM (active)
CCN(Cc1c(F)cccc1Cl)c1c([N+](=O)[O-])cc(C(F)(F)F)cc1[N+](=O)[O-],,8.9 µM (active)
O=C(O)c1ccccc1,inactive,
Cc1nn(C)c(Oc2ccccc2)c1C=NOCc1ccc(C(=O)OC(C)(C)C)cc1,,5.76 µM (active)
C[C@]12C[C@H](O)[C@H]3[C@@H](CCC4=CC(=O)CC[C@@]43C)[C@@H]1CC[C@@H]2C(=O)CO,inactive,
CC(=O)[C@H]1CC[C@H]2[C@@H]3CCC4=CC(=O)CC[C@]4(C)[C@H]3CC[C@]12C,,25.7 µM (active)
CCCCC(CC)CN1C(=O)C2C3C=CC(C3)C2C1=O (stereo not drawn),,26.3 µM (active)
O=C(c1ccccc1)C1CCCCC1,inactive,
CCCN(CCC)C(=O)SCC,inactive,
CCCOC(=O)c1ccc(C(=O)OCCC)nc1,,0.624 µM (active)
CCCOC(=O)NCCCN(C)C,inactive,

# — PubChem BioAssay (EPA / NIEHS)
